Rows were chosen to be rich in hits. Some 8.1% of all compounds tested hit in one or more screens of this group.
KB-3-1 cytotox: KB-3-1 parental cell cytotoxicity. Potency, µM (highest dose often 46.1 µM), usual class: cytotoxic. KB-3-1 viability, CellTiter-Glo ATP luminescence, 72 h. 400,000 compounds, 1.4% hits; further: on the % scale 0 is the no-effect control and ±100 the full control effect; nearly all actives have a fitted effect of over 60% in size
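Using CellTiter-Glo luminescence, growth of non-resistant KB-3-1 adenocarcinoma cells is assessed 72 h after pin-tool compound addition at 37 °C. Normalized responses across the concentration series yield fitted curves.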
MCF10A rerep: DNA re-replication induction in MCF 10a cells; 350,000 compounds, 2.9% hits; MCF 10A DNA re-replication, Hoechst nuclear intensity, 48 h; Potency, µM (series often up to 46.1 µM), for the others: top-dose activity, positive = re-replication, hits mostly activators; further: % of control where 0% means no effect; nearly all actives have a fitted effect of over 50% in size
KB-V1 cytotox: kills drug-selected multidrug resistant KB-V1 cells | Potency, µM (top dose mostly 46.1 µM), hits mostly cytotoxic | KB-V1 MDR cells viability, CellTiter-Glo, 72 h | 400,000 compounds, 3.4% hits; further: on the % scale 0 is the no-effect control and ±100 the full control effect; nearly all actives have a fitted effect of over 60% in size
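Readout: CellTiter-Glo luminescence, 10 min after addition. Cells: KB-V1 MDR subline, 72 h at 37 degrees C with compound. Analysis: corrected, normalized data fitted to concentration-effect curves.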
SW480 rereplic: DNA re-replication induction in SW480 cells; SW480 DNA re-replication, Hoechst DNA content imaging, 48 h; Potency, µM (series often up to 46.1 µM), for the others: top-dose re-replication activation, most hits filed as activators; 340,000 compounds, 1.8% hits; further: % of control where 0% means no effect; nearly all actives have a fitted effect of over 55% in size
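Per well, 250 cells were exposed to pinned compound for 48 hr. Nuclear DNA was visualised with Hoechst (40 min, 37 C) and total object intensity recorded by fluorescence scanning.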
ELG1 repair inh: inhibitors of ELG1-dependent DNA repair in HEK293T cells; HEK293T ELG1-luciferase reporter, luminescence, 16 h; DNA damage induced by 5-fluorouridine; Potency, µM (doses to about 46.1 µM), for inactives: at the top dose activity change, negative = inhibition, usual class: inhibitors; 330,000 compounds, 2.3% hits; AID 504467; further: on the % scale 0 is the no-effect control and ±100 the full control effect; nearly all actives have a fitted effect of over 55% in size
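HEK293T cells expressing luciferase-tagged ELG1 (2,000/well) received 5-Fluorouridine plus compound or DMSO for 16 hr at 37 °C. Luciferase was read by ONE-Glo luminescence after 30 min at room temperature.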
* hit, by the source's call; i = inactive; ? = inconclusive; nt = no result shown; ! = repeats disagree. The call rests on the fitted dose curve; in most records, active means well fitted curve in the direction sought with a large enough effect; inconclusive means small, poorly fitted or top-dose-only effect, or another doubt; inactive means no such curve, though single readings can be large; an effect the other way counts as inactive or inconclusive. Potency means the concentration at half of the fitted maximal effect.

SMILES | KB-3-1 cytotox | MCF10A rerep | KB-V1 cytotox | SW480 rereplic | ELG1 repair inh
C=C(C)C1CC=C(C)CC1 (stereo unspecified) | nt | 0% | nt | 0% | nt
Cc1ccc(/C=N\NC(=O)c2ccc(Cn3cc(Br)c([N+](=O)[O-])n3)o2)o1 | ? | -4% | i | -17% | 0%
COCCCNC(=S)N1CCCN(c2nc3cc(C)ccc3cc2C#N)CC1 | i | ? | ? | ? | 21µM*
CS(=O)(=O)c1ccc(C(=O)OCC(=O)NCC2CCCO2)cc1[N+](=O)[O-] (stereo unspecified) | i | nt | i | nt | nt
Cc1cc(O)c(NC(=S)NC(=O)c2ccc(-c3ccc(Cl)cc3)o2)cc1C | i | 16µM* | i | 12% | -29%
COc1ccc(CCN2C(=O)c3ccccc3C2c2nnnn2Cc2ccccc2)cc1OC (stereo unspecified) | i | nt | ? | nt | nt
CCN1CCN(Cc2c(O)ccc3c2O/C(=C\C=C\c2ccccc2)C3=O)CC1 | 16µM* | ? | ? | ? | ?
COCCNc1nc(NCc2ccc(C)cc2C)c2sccc2n1 | i | nt | i | nt | nt
Nc1nc(=S)c2[nH]cnc2[nH]1 | 1µM* | ? | 0.73µM* | 19% | 4%
CC(C)CN(C(=O)COC(=O)CSc1ccc([N+](=O)[O-])cc1)C1CCS(=O)(=O)C1 (stereo unspecified) | i | 0% | ? | -4% | 6%
N#C/C(=C/c1ccc(N2CCCCC2)o1)c1cccc(F)c1 | i | 7.3µM* | i | 8.2µM* | ?
O=C(Cc1c(F)cccc1Cl)Nc1cccc(S(=O)(=O)NC2=NCCCCC2)c1 | i | 9% | i | 2% | 4%
Cc1ccc(C)c(N2CCN(C(=O)CN(C)S(=O)(=O)c3ccc4c(c3)CCC(=O)N4)CC2)c1 | i | 8% | i | -8% | 23µM*
CCCCN(CCCC)S(=O)(=O)c1ccc(NC(=O)Cc2cccs2)cc1 | i | 24% | 5.2µM* | -2% | ?
COC(=O)c1ccc(C(=O)OC)c(NC(=S)N2CCC(C(N)=O)CC2)c1 | i | -3% | i | -40% | -2%
O=C(CCCCCNc1nc(=S)[nH]c2ccccc12)NCCc1ccc(Cl)cc1 | i | ? | i | 17% | 0%
CCc1nc(C)cn1S(=O)(=O)c1cc(Br)ccc1OC | i | 4% | 16µM* | -1% | ?
Fc1ccc2[nH]c3c(N4CCc5ccccc5C4)ncnc3c2c1 | ? | ? | 6.5µM* | -14% | 1.3µM*
COc1cc(CC(=O)Nc2nc(C)cs2)cc(OC)c1OC | i | -6% | i | -4% | 15µM*
Cc1cc(C)c2nc(N3C(=O)C(O)=C(C(=O)c4ccco4)C3c3ccco3)sc2c1 (stereo unspecified) | i | 18µM* | i | 16µM* | -15%
CCN(CC)c1ccc(/C=N/NC(=S)NCc2ccco2)cc1 | 18µM* | ? | ? | ? | ?
Cc1cccc(S(=O)(=O)N2CCn3cccc3C2C)c1 (stereo unspecified) | i | 8% | i | 2% | 0%
Cc1ccc(NC(=S)c2nc3ccccc3[nH]2)cc1 | ? | ? | 23µM* | -5% | ?
O=C1NC(=O)/C(=C/c2ccc(-c3cc(C(=O)O)ccc3Cl)o2)S1 | i | ? | i | -2% | 1%
CCOc1ccc(/C=N/Nc2ccc(Cl)nn2)c(O)c1 | ? | ? | ? | 0.18µM* | 0%
SMILES | KB-3-1 cytotox | MCF10A rerep | KB-V1 cytotox | SW480 rereplic | ELG1 repair inh
COc1ccc(CNC(=O)C2CC(c3cc(C(F)(F)F)cc(C(F)(F)F)c3)=NO2)cc1 (stereo unspecified) | ? | 6.5µM* | ? | -9% | -19%
COc1ccc2c(c1)C(C)=CC(C)(C)N2S(=O)(=O)c1ccc(NC(C)=O)cc1 | 2.1µM* | ? | i | 1.5µM* | -2%
Cc1[nH]c2ccccc2c1SCC(=O)N1CCCCC1 | i | 5.8µM* | i | 15% | 2%
CN(C)S(=O)(=O)c1cccc(NC(=O)c2cnccn2)c1 | nt | nt | nt | nt | 8%
Cc1cnc(C(=O)OCc2nc3ccsc3c(=O)[nH]2)cn1 | i | 0% | i | 0% | -7%
CC(C)(C)c1ccc(N=C2SCC(=O)N2Cc2cccs2)cc1 | i | 23µM* | ? | ? | -32%
CN(C)c1ccc(/C=C2\C=Cc3ccccc32)cc1N | i | nt | i | nt | nt
Cn1c(N2CCC(C(N)=O)CC2)nc2c1c(=O)n(Cc1ccc(Cl)cc1)c(=O)n2C | i | -2% | i | -17% | -16%
Cc1cc(N2CCOCC2)ccc1/C=C1\NC(=O)N(Cc2ccccc2)C1=O | i | ? | i | -13% | ?
Cc1cc(N2C(=O)C(O)=C(C(=O)c3cc4ccccc4o3)C2c2cccc(Br)c2)no1 (stereo unspecified) | i | 18µM* | ? | -2% | -3%
COC(=O)C1C=CC(OC2OC(COC(C)=O)C(OC(C)=O)C(OC(C)=O)C2OC(C)=O)n2c(=O)n(-c3ccccc3)c(=O)n21 (stereo unspecified) | ? | 1.6µM* | 5.2µM* | ? | nt
COc1ccc(S(=O)(=O)N2c3ccccc3OCC2C)cc1 (stereo unspecified) | 1.2µM* | 1.3µM* | ? | 2.6µM* | ?
C/C(Cl)=C\Cn1c(O)c(N=NC(N)=S)c2cc(Br)ccc21 | ? | ? | ? | ? | -13%
CC(C)NC(=O)N(C)C[C@H]1Oc2cc(C#Cc3ccc(F)cc3)ccc2S(=O)(=O)N([C@H](C)CO)C[C@H]1C | i | nt | i | nt | nt
Cc1cccc(NS(=O)(=O)c2ccc(NC(=O)CN(c3cc([N+](=O)[O-])ccc3C)S(C)(=O)=O)cc2)c1 | i | ? | i | 18µM* | -12%
CC(C)C[C@H]1CN([C@@H](Cc2ccccc2)CN2CCC[C@H]2CN2C(=O)C(=O)NC[C@@H]2Cc2ccc(O)cc2)C(=O)C(=O)N1CCc1ccccc1 | i | nt | i | nt | nt
FC(F)(F)c1nnc2c(Sc3ccccc3)nc3ccc(Cl)cc3n12 | ? | 12µM* | ? | ? | -11%
CC(=O)Nc1cccc(OCC(=O)Nc2ccccc2)c1 | i | -1% | i | -14% | ?
CCN(CC)C(=O)CSc1nnc(-c2ccccc2)o1 | i | 5.2µM* | i | ? | ?
COC(=O)c1sc(N)c(C(=O)OC)c1COC(=O)C1CC(=O)N(Cc2ccco2)C1 (stereo unspecified) | i | 6% | i | -4% | 8.2µM*
CCSc1nc2c(c(=O)[nH]c(=O)n2C)n1Cc1ccc(Cl)cc1 | ? | 5% | 7.3µM* | 0% | ?
